Assay results from PubChem BioAssay (NCI).
Compounds without any hit were thinned out: in the full panel of roughly 83,000, 20% have a hit.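 Results are percent growth after 48 hours of single-concentration exposure. 100 means growth as in untreated cells, lower positive values show inhibition; negative values down to -100 show cell death.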 Active and inactive are the calls of the source. Rule for the calls: active = growth percent below 10; inactive = the rest.

The compounds below were run on MDA-MB-468 breast (assay: NCI-60 one-dose screen, 48 h (100 = growth as untreated, 0 = no growth, -100 = all killed)). Conditions: 10 µM unless noted.

SMILES	growth
O=C1COCCN1c1ccc(Nc2nc(Cl)nc(N3CCOCC3)n2)cc1	87.2% (inactive)
Cc1ccc(NCCN(C)CC(C)O)c2c(=O)c3ccc(Cl)cc3sc12 (stereo not given)	-2.72% (active)
COc1nc2ccccc2cc1-c1nc2c(cnn2-c2ccc(Br)cc2)c(=O)[nH]1	5.52% (active)
O=C1C=CC(=O)N1c1ccccn1	114% (inactive)
CN(C)CCCOc1ccc2c(c1)CN(C(=O)c1cc(C(=O)N3Cc4cccc(F)c4C3)ccc1O)C2	106% (inactive)
CCc1nc(C(N)=O)c(Nc2ccc(N3CCC(N4CCN(C)CC4)CC3)c(OC)c2)nc1NC1CCOCC1	69.7% (inactive)
Cc1nc2sc(C(=O)Nc3ccccc3)c(N)c2cc1C(O)c1ccccc1 (stereo not given)	3.45% (active)
CCc1nc2c(=O)[nH]cnc2o1	90.8% (inactive)
C=C(C)[C@@H]1CC[C@]2(CO)CC[C@]3(C)[C@H](CC[C@@H]4[C@@]5(C)C=C(C#N)C(=O)C(C)(C)[C@@H]5CC[C@]43C)[C@@H]12	8.08% (active)
COc1ccc(OC)c(/C=C2\CCc3ccccc3C2=O)c1	-5.15% (active)
Cn1c(SCC(=O)c2ccc(F)cc2)nc2ccccc2c1=O	79.4% (inactive)
COC(=O)c1ccc2c(c1)nc(-c1cc3ccccc3[nH]c1=O)n2-c1cc(C(C)(C)C)[nH]n1	101% (inactive)
C/C(O)=C(/C=N\C(=S)Nc1ccc(S(=O)(=O)Nc2nccs2)cc1)C(=O)Nc1ccccc1C	82% (inactive)
COc1c(O)c2c3c(c1OC)-c1ccccc1CC3N(S(=O)(=O)c1ccc(C)cc1)CC2 (stereo not given)	37.1% (inactive)
CCOc1ccc(C2N(c3cc(OC)c(OC)c(OC)c3)C(=O)C2(F)F)cc1 (stereo not given)	34.9% (inactive)
COc1cccc(-c2cnco2)c1OCc1c(C)c(COc2c(OC)cccc2-c2cnco2)c(C)c(COc2c(OC)cccc2-c2cnco2)c1C	59% (inactive)
Cc1nc(NC(=S)Nc2ccc(F)cc2)sc1C(=O)NNC(=S)Nc1ccc(F)cc1	44.6% (inactive)
Brc1ccc(-c2cc(-c3ccc4c(c3)OCCO4)n[nH]2)s1	7.7% (active)
O=C(/C=C1\C=CN(CCCCO)c2ccccc21)n1ccc2ccccc21	98% (inactive)
Cc1ccc(S(=O)(=O)Nc2c(Br)cc(Br)cc2C(N)=O)cc1	102% (inactive)

SMILES	growth
CCOC(=O)c1cc(C(=O)c2cc(OC)cc(OC)c2)n2nc(C)ccc12	29.8% (inactive)
NC1[C@H](c2c[nH]c3ccccc23)c2c([nH]c3ccccc23)[C@H]1c1c[nH]c2ccccc12 (stereo not given in full)	106% (inactive)
COc1cc(-c2nc3nc4sc(C)c(C)c4c(=O)n3[nH]2)cc(OC)c1OC	75.5% (inactive)
O=C(Nc1ncc(Cc2cccc(C(F)(F)F)c2)s1)c1ccc2c(c1)OCCO2	15.6% (inactive)
CC(=O)c1ccc2c(c1)CCN2	104% (inactive)
CCCCCCN=C(N)CCCCCCCCCCC(N)=NCCCCCC	-8.12% (active)
CCOC(=O)/C=C1\S/C(=N\Nc2cc(=O)[nH]c3ccccc23)N(c2ccccc2)C1=O	105% (inactive)
O=c1cc(-c2ccccc2)oc2cc(OCc3cn(Cc4ccc(F)cc4)nn3)cc(O)c12	53.9% [100 µM] (inactive)
COc1ccc(-c2nc3cc(Cl)c(Cl)cc3n2CC(=O)N=Nc2c(O)[nH]c3ccc(Br)cc23)cc1	-71% (active)
O=C(O)c1ccc2c(c1Sc1ccccc1)C(=O)c1ccccc1C2=O	97.9% (inactive)
COc1ccc(NC(=O)Cn2cc(CN3C(=O)c4ccc([N+](=O)[O-])cc4C3=O)nn2)cc1	110% (inactive)
C[C@@H](CO)[C@@H]1CCC=C2CC[C@]3(C)[C@H](CC[C@@H]4[C@@]5(C)CCCNC(C)(C)[C@@H]5CC[C@]43C)[C@H]21	-15.2% (active)
Cc1cc(Nc2cc(N3CCN(C)CC3)nc(Sc3ccc(NC(=O)C4CC4)cc3)n2)n[nH]1	46.7% (inactive)
Cc1ccc2c(NCCCN(C)C)c3c(C)nn(C)c3nc2c1	22.1% (inactive)
CN(C)CCNc1nc2c3cc(Cl)ccc3nn2c2ccccc12	74.2% (inactive)
Cc1[nH]c(/C=C/C(=O)c2ccc(C(F)(F)F)c(F)c2)c(C)c1C(=O)NCC(C)C	93.6% (inactive)
COc1ccc2c(c1)C(=O)c1c-2c(OCCN(C)C)nc2cc(OC)ccc12	15.9% (inactive)
COC(=O)C1(C)COP(=O)(Nc2ccc(OC)cc2)OC1 (stereo not given)	106% (inactive)
Cc1ccc(-c2ccc(/C=C(\C#N)c3nc(-c4ccco4)cs3)o2)cc1	-45.8% (active)
COc1ccc(C(=O)C(C#N)c2cc(OC)c(OC)c(OC)c2)cc1 (stereo not given)	102% (inactive)
